The text below walks through data of the supplement of paper PMC9694430.

Structures can show the parent of a compound that is named as a salt.

This assay relates to LOC_OS01G48390-cb002. As to the kind of experiment: thermal shift delta Tm vs DMSO control; higher = stronger stabilization (binding). Particulars: 12.5 µM; protein concentration 2 µM. The procedure, abridged: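 Purified, E. coli-expressed rice kinase domain constructs were tested by differential scanning fluorimetry in 96-well plates: 19.5 μl of 2 μM kinase in 100 mM potassium phosphate pH 7.5, 150 mM NaCl, 10% glycerol, 5 × SYPRO Orange, plus compound in DMSO. Fluorescence was read from 25°C to 95°C at 0.05°C/s. Melting temperatures came from Boltzmann fits, and the shift is the triplicate mean relative to protein with DMSO alone.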
In the case of `CCNC(=O)Nc1ccc(-c2nc(N3CCOC[C@@H]3C)c3c(n2)C(C)(C)S(=O)(=O)C3)cc1`, the “thermal shift delta Tm” value is -0.02 °C.

Regarding `CN1CCN(c2ccc(OC(F)(F)F)c(Nc3ncc4c(n3)-c3c(c(C(N)=O)nn3CCO)CC4)c2)CC1`, the “thermal shift delta Tm” value is -0.15 °C.

As to `C[C@@H](Oc1cc(-n2cnc3ccc(CN4CCN(C)CC4)cc32)sc1C(N)=O)c1ccccc1C(F)(F)F`, the “thermal shift delta Tm” value is 0.1 °C.

Consider `COc1cc(OC)cc(-c2cc3cnc(N)nc3nc2NC(=O)NC(C)(C)C)c1`, for which the “thermal shift delta Tm” value was found to be 0.85 °C.

On to `COC(=O)c1ccc2c(c1)NC(=O)/C2=C(\Nc1ccc(N(C)C(=O)CN2CCN(C)CC2)cc1)c1ccccc1` [Nintedanib (BIBF 1120)], for which the “thermal shift delta Tm” value stood at 1.19 °C.

With `Cc1[nH]c(/C=C2\C(=O)Nc3ccccc32)c(C)c1CCC(=O)O` [Orantinib (TSU-68, SU6668)], the “thermal shift delta Tm” value was 1.34 °C.

In the case of `NC1(c2ccc(-c3nc4ccn5c(=O)[nH]nc5c4cc3-c3ccccc3)cc2)CCC1`, the “thermal shift delta Tm” value was 0.18 °C.

Take `N#Cc1ccc2[nH]c(O)c(-c3ccc(CN4CCOCC4)cn3)c2c1`: the “thermal shift delta Tm” value stood at 1.33 °C.

As to `C=C[C@@](C)(/C=C/c1ccc(O)cc1)CCC=C(C)C` [Bakuchiol], the “thermal shift delta Tm” value worked out at 0.85 °C.

As for `Cn1cnc2c(F)c(Nc3ccc(Br)cc3F)c(C(=O)NOCCO)cc21`, the “thermal shift delta Tm” value is 0.43 °C.

For the compound `CC(C)(C)c1nc(-c2ccc(NC(=O)Nc3cccc(C(F)(F)F)c3)c3ccccc23)c2c(N)nccn12` [kira6], the “thermal shift delta Tm” value was 1.52 °C.

Turning to `CC1=C(C(=O)Nc2cc3cn[nH]c3cc2F)C(c2ccc(C(F)(F)F)cc2)CC(=O)N1` (configuration not stated), the “thermal shift delta Tm” value is -0.18 °C.

Consider `Cc1cn(-c2cc(NC(=O)c3ccc(C)c(Nc4nccc(-c5cnccn5)n4)c3)cc(C(F)(F)F)c2)cn1` [Radotinib], for which the “thermal shift delta Tm” value turned out to be 0.73 °C.

Take `COc1ncc(-c2ccc3nccc(-c4ccnnc4)c3c2)cc1NS(=O)(=O)c1ccc(F)cc1F`: the “thermal shift delta Tm” value was 0.45 °C.

Consider `CNC(=O)c1cc(COc2nnc(Nc3ccc(Cl)cc3)c3ccoc23)ccn1` [Telatinib], for which the “thermal shift delta Tm” value amounted to 0.26 °C.

`COc1cc2nccc(Oc3ccc(NC(=O)C4(C(=O)Nc5ccc(F)cc5)CC4)cc3)c2cc1OC` [Cabozantinib malate (XL184)]: the “thermal shift delta Tm” value stood at 3.62 °C.

For `C1=N/C2=N/c3ccc(OCCN4CCCC4)c(c3)COC/C=C/COCc3cccc(c3)C(=C1)N2` [Pacritinib (SB1518)], the “thermal shift delta Tm” value is 2.71 °C.

`N#Cc1cnc(Nc2cc(NC[C@H]3CNCCO3)c(C(F)(F)F)cn2)cn1`: the “thermal shift delta Tm” value is 2.58 °C.

As for `COc1cc(N2CCN(C)CC2)ccc1Nc1nccc(-c2cn(C)c3cnccc23)n1`, the “thermal shift delta Tm” value came out at 1.57 °C.

In the case of `CC(C)(C)NS(=O)(=O)c1cncc(-c2cc(F)c3nc(N)nn3c2)c1`, the “thermal shift delta Tm” value is 0.32 °C.

For `CCNC(=O)C#Cc1ccc2c(C(=Nc3ccc(CN(C)C)cc3)c3ccccc3)c(O)[nH]c2c1`, the “thermal shift delta Tm” value was 1.35 °C.

`O=C1NC(=O)[C@@H](c2cn3c4c(cccc24)CCC3)[C@@H]1c1c[nH]c2ccccc12` [Tivantinib (ARQ 197)]: the “thermal shift delta Tm” value turned out to be 0.43 °C.

As for `O=S(=O)(c1cccc2c(I)cccc12)N1CCCNCC1`, the “thermal shift delta Tm” value was found to be 1.35 °C.

For `CCN1CCN(Cc2ccc(C(=O)Nc3ccc(C)c(Oc4ccc5c(c4)CC(=O)N5)c3)cc2C(F)(F)F)CC1`, the “thermal shift delta Tm” value was found to be 0.94 °C.

Turning to `C[C@@H](Nc1cc(F)cc(F)c1)c1cc(C(=O)N(C)C)cc2c(=O)cc(N3CCOCC3)oc12`, the “thermal shift delta Tm” value was 0.46 °C.

With `C[C@H](CN(C)C)Oc1nc(Nc2cc3cccc(Cl)c3cn2)cnc1C#N`, the “thermal shift delta Tm” value turned out to be 4.18 °C.

With `CNC(=O)c1cc(Oc2ccc(NC(=O)Nc3ccc(Cl)c(C(F)(F)F)c3)cc2)ccn1` [Sorafenib], the “thermal shift delta Tm” value came to 2.74 °C.

For the compound `COc1ccc(Cl)cc1NC(=O)Nc1cc(C)nc2ccccc12`, the “thermal shift delta Tm” value was determined as 5.48 °C.

As for `O=C(c1cccc(Cl)c1F)N1CCN(Cc2cccc(Nc3nccs3)n2)CC1`, the “thermal shift delta Tm” value came to 1.3 °C.

Regarding `CNC(=O)c1ccc(C)c(-n2c(C)cc(OCc3ccc(F)cc3F)c(Br)c2=O)c1`, the “thermal shift delta Tm” value was 0.65 °C.

In the case of `CCn1c(-c2nonc2N)nc2c(C#CC(C)(C)O)ncc(OC[C@H]3CCCNC3)c21`, the “thermal shift delta Tm” value turned out to be 0.07 °C.

As for `CCC[C@H](NC(=O)/C(C#N)=C/c1cccc(Br)n1)c1ccccc1` [Degrasyn (WP1130)], the “thermal shift delta Tm” value is -0.09 °C.

Turning to `OC1CCC(Nc2ncc3nc(Nc4c(F)cc(F)cc4F)n([C@H]4CCOC4)c3n2)CC1` (some centres not stated) [Tanzisertib(CC-930)], the “thermal shift delta Tm” value stood at 0.2 °C.

For `CN(C)C/C=C/C(=O)Nc1cc2c(Nc3ccc(F)c(Cl)c3)ncnc2cc1O[C@H]1CCOC1` [Afatinib (BIBW2992) Dimaleate], the “thermal shift delta Tm” value came out at 2.48 °C.

With `Cc1cc(O)c(-c2ccc([C@@H](C)CN)cc2)c2c1[nH]c(=O)c1sccc12` [OTS514 hydrochloride], the “thermal shift delta Tm” value was determined as 1.38 °C.

Turning to `Cc1ccc(F)c(NC(=O)Nc2ccc(-c3cccc4[nH]nc(N)c34)cc2)c1` [Linifanib (ABT-869)], the “thermal shift delta Tm” value worked out at 4.44 °C.

As for `COc1cc(N2CCC(N(C)C)CC2)ccc1Nc1ncc(Cl)c(Nc2ccccc2P(C)(C)=O)n1`, the “thermal shift delta Tm” value is 0.54 °C.
